Assay results: PubChem BioAssay (NCI)
Compounds without any hit were thinned out: in the full panel of roughly 83,000, 20% have a hit.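 Single-concentration screen, 48 h exposure, 96-well plates. Endpoint: percent growth. Below 10 = active.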 Calls of active or inactive are those of the source.

Experiments:
Assay in all cases: NCI-60 one-dose screen, 48 h (100 = growth as untreated, 0 = no growth, -100 = all killed)
Details in all cases: 10 µM unless noted
[1] = tested on: T-47D breast
[2] = tested on: BT-549 breast
[3] = tested on: MDA-MB-435 melanoma
[4] = tested on: SW-620 colon
[5] = tested on: HCT-116 colon
[6] = tested on: HCC-2998 colon
[7] = tested on: KM12 colon
[8] = tested on: MCF7 breast

Measured: growth

CC(C)(C)c1cc(NC(=O)Nc2ccc(-c3cn4c5c(sc4n3)CCc3cn(CCCN4CCCCC4)cc3-5)cc2)no1
inactive: [2] 109%
active: [1] -32.8% | [3] -98.5% | [4] -68.2% | [5] -96.2% | [6] -82.7% | [7] -78%

CCOC(=O)c1c(NCC(=O)Nc2cccc([N+](=O)[O-])c2)sc(C(C)=O)c1C
inactive: [1] 34.6%
active: [2] -40.7% | [3] -26% | [4] 3.65% | [5] -14.3% | [6] -62.3% | [7] -7.12%

Cn1c(SCC(=O)c2ccc(F)cc2)nc2ccccc2c1=O
inactive: [1] 62.5% | [2] 97% | [3] 108% | [4] 108% | [5] 89.1% | [6] 104% | [7] 98.1%

C/C(=N\NC(N)=S)c1nnn(-c2ccc([N+](=O)[O-])cc2)c1C
inactive: [1] 92% | [2] 95.5% | [3] 102% | [4] 94.9% | [5] 98.6% | [6] 100% | [7] 96.8%

CC1(C)CC[C@]23CC[C@]4(C)[C@H](CC[C@@H]5[C@@]6(C)CC[C@H](NCO)C(C)(C)[C@@H]6CC[C@]54C)[C@H]2[C@H]1OC3
active: [4] -73.5% | [5] -9.59% | [6] -24% | [7] -0.242%
inactive: [1] 44.2% | [2] 98.5% | [3] 38.8%

CCOP(=O)(OCC)OC[C@]12CC[C@@H](C)[C@H](C)C1C1=CC[C@@H]3[C@@]4(C)CCCNC(C)(C)[C@@H]4CC[C@@]3(C)[C@]1(C)CC2 (stereo partly drawn)
active: [4] -54.7% | [5] -84.5% | [6] -55.1%
inactive: [1] 38.2% | [2] 71.7% | [3] 28.4% | [7] 18.2%

CC[C@H](CC[C@@H](C)[C@H]1CC[C@H]2[C@@H]3CC(=O)C4=CC(=O)/C(=C/c5ccc([N+](=O)[O-])cc5)C[C@]4(C)[C@H]3CC[C@]12C)C(C)C
inactive: [1] 89.1% | [2] 109% | [3] 94.4% | [4] 110% | [5] 86.5% | [6] 105% | [7] 100%

C#CCN(C)CCCOc1ccc(NC(=O)CCCCCCCCC(=O)NO)cc1Cl
inactive: [1] 72.6% | [2] 92.5% | [3] 74.2% | [4] 63.1% | [5] 39.2% | [6] 71.8% | [7] 83.4%

C#CCOc1cccc(/C(N)=N/C(N)=N/c2nc3ccccc3s2)c1
inactive: [1] 72.3% | [2] 91.7% | [3] 104% | [4] 105% | [5] 80.4% | [6] 109% | [7] 78.7%

CN1CCN(Cc2ccc(NC(=O)c3cncc(C#Cc4cnc5ccc(OCC(F)F)nn45)c3)cc2C(F)(F)F)CC1
active: [1] 8.64% | [2] -16.6% | [3] -92.6% | [4] -49.1% | [5] -84.3% | [6] -67% | [7] -53.9%

O=C(CSc1nc2ccccc2c(=O)n1-c1ccccc1)Nc1ccc(S(=O)(=O)Nc2nccs2)cc1
inactive: [1] 69.3% | [2] 45.2% | [3] 84.1% | [4] 67.9% | [5] 37.7% | [6] 118% | [7] 94.4%

NNc1nnc2nc(Nc3ccccc3)nc(Nc3ccc(S(N)(=O)=O)cc3)n12
inactive: [1] 109% | [2] 107% | [3] 108% | [4] 104% | [5] 107% | [6] 104% | [7] 103%

CC1(C)CC[C@]2(C(=O)O)CC[C@]3(C)C(=CC[C@@H]4[C@@]5(C)CC[C@H](NOCCCN)C(C)(C)[C@@H]5CC[C@]43C)[C@@H]2C1
inactive: [1] 73.1% | [2] 80% | [3] 91.7% | [4] 83.8% | [8] 68.2% | [5] 57.2% | [6] 76.3% | [7] 80.9%

CC1=C(C)C(=O)C(Nc2ccc(C)c(C)c2)=C(Br)C1=O
inactive: [1] 41.6% | [2] 100% | [3] 103% | [4] 103% | [5] 34.7% | [6] 96.4% | [7] 99.8%

CCOC(=O)C1=C(C)NC(C)=C(C(=O)OCc2ccccc2)C1c1cccc(C#N)c1 (stereo not drawn)
inactive: [1] 27% | [2] 31.7% | [8] 21.2% | [5] 13.2% | [6] 70.8% | [7] 25.5%
active: [3] -10.4%

N#C/C(=N\Nc1ccc(F)cc1)C(=O)Nc1cc(-c2ccccc2)nn1-c1ccccc1
active: [1] -5.1% | [2] 7.63% | [3] 6.98% | [8] 0.117% | [5] 7.78% | [7] 9.32%
inactive: [6] 19.5%

CN(C)CC(=O)Nc1nc(-c2cccc(NS(=O)(=O)c3cccc4c(N(C)C)cccc34)c2)cs1
inactive: [1] 56.9% | [2] 87.8% | [3] 99% | [8] 68.3% | [5] 80.1% | [6] 85.8% | [7] 94.1%

CSc1ccc(/C(=N/N=C(N)N)c2ccc(F)cc2)cc1
inactive: [1] 58.1% | [2] 16.2% | [3] 10.6% | [4] 22.2%
active: [5] 6.25% | [6] -14.1% | [7] 9.6%

O=C(/C=C/c1cccc(F)c1)c1cccc(OCCCCOc2cccc(C(=O)/C=C/c3cccc(F)c3)c2)c1
inactive: [1] 105% | [2] 124% | [3] 103% | [4] 98.1% | [5] 72.8% | [6] 114% | [7] 110%

CNC(=O)c1cc(-c2ccc(NC(=S)Nc3cccc(C(F)(F)F)c3)cc2)nc2cccnc12
inactive: [1] 102% | [2] 104% | [3] 95.9% | [4] 96.8% | [5] 103% | [6] 116% | [7] 98.8%

CCCCSC1=C(Cl)CN(c2ccccc2)C1=O
inactive: [1] 85% | [2] 110% | [3] 108% | [4] 106% | [5] 104% | [6] 105% | [7] 93.7%

CC(=O)OCCCCN1C=C/C(=C\C(=O)n2ccc3ccccc32)c2ccccc21
inactive: [1] 92.7% | [2] 113% | [3] 106% | [8] 90.4% | [5] 103% | [6] 112% | [7] 97.7%

C#CCOc1cccc(-c2nc(N)nc(Nc3ccccc3SSc3ccccc3Nc3nc(N)nc(-c4cccc(OCC#C)c4)n3)n2)c1
active: [7] 3.92%
inactive: [1] 40.5% | [2] 58.8% | [3] 72.7% | [4] 71.4% | [5] 45.7% | [6] 94.6%

NS(=O)(=O)c1ccc(CCn2c(-c3ccc(C(=O)O)cc3)nc(-c3ccccc3)c2-c2ccccc2)cc1
inactive: [1] 104% | [2] 104% | [3] 98.8% | [8] 93.6% | [5] 101% | [6] 108% | [7] 107%

NS(=O)(=O)c1ccc(Nc2nc(N/N=C/C=C/c3ccccc3)nc(Nc3ccccc3)n2)cc1
inactive: [1] 18.9% | [2] 65.9% | [3] 51.6% | [4] 51.1% | [5] 29.5% | [6] 38.3% | [7] 55.4%

O=C(CSc1nnc(-c2ccc(Cl)cc2)n1-c1ccccc1)Nc1cccc(F)c1
inactive: [2] 50.4% | [3] 49.6% | [4] 30.9% | [6] 59.7% | [7] 53.3%
active: [1] 3.95% | [5] -13.8%

C#C[C@]1(O)CC[C@H]2[C@@H]3CC=C4c5sc(N(C)c6ccccc6)nc5CC[C@]4(C)[C@H]3CC[C@@]21C
inactive: [1] 75.2% | [2] 74.6% | [3] 89.9% | [8] 67.3% | [5] 48.4% | [6] 109% | [7] 54.6%

CCN(CC)c1ccc(/C=N/NC(=O)c2ccc(NS(C)(=O)=O)cc2)cc1
inactive: [1] 27.4% | [2] 28.4% | [3] 37.3% | [4] 40.5% | [5] 21.3% | [6] 45.7% | [7] 18.1%

CCOC(=O)Nc1ccc2c(ccn2C(=O)c2cccc(F)c2)c1
inactive: [1] 45.2% | [2] 26.1% | [8] 26% | [5] 25.6% | [6] 43.8% | [7] 24.6%
active: [3] -45.4%

COc1ccc(-c2nc(C#N)c(N3CCC(S(=O)(=O)N4CCOCC4)CC3)o2)cc1
inactive: [1] 96.9% | [2] 108% | [3] 99.3% | [4] 95.7% | [5] 110% | [6] 107% | [7] 97.1%

C#CCOc1ccc(/C=N/Nc2nc(-c3ccc(OC)cc3)cs2)cc1
inactive: [1] 68.7% | [2] 89.1% | [4] 93.3% | [8] 69.8% | [5] 71.4% | [6] 103% | [7] 78.8%
